Experimental data published in PubChem BioAssay (NCATS).
Results filed as inconclusive are left out. Entries that show only a call come without a potency. Active and inactive are the calls of the source. Calls follow the shape of the dose curve; as a rule, active = well fitted curve in the direction sought with a large enough effect; inconclusive = small, poorly fitted or top-dose-only effect, or another doubt; inactive = no such curve, though single readings can be large or run the other way.

Biological target: Ferritin light chain (Equus caballus) (UniProt P02791)
Assay: qHTS Validation Assay for Identification of Novel General Anesthetics (AID 2323)
Details: horse apoferritin, anesthetic-site fluorescent probe displacement; series mostly up to 76.9 µM
Source text: Source: NIH Chemical Genomics Center [NCGC]
Assay Submitter: Roderic Eckenhoff, University of Pennsylvania
Screening Center PI: Christopher P. Austin, NIH
Probe Development: NIH Chemical Genomics Center [NCGC]
Anesthetic development has remained a largely empirical process. There are growing concerns about the cognitive effects of known general anesthetics and acceleration of the onset of neurodegenerative disease. The compounds' toxicity and multiple specific binding targets in the mammalian brain [4] has made them less attractive as drug leads. In this assay, a GABAergic mimetic model system, apoferritin and a profluorescent 1-aminoanthracene ligand (1-AMA), was used to construct a competitive binding assay for identification of novel general anesthetics. The assay was validated for 1-AMA using other known anesthetics, such as isoflurane (CID:3763) and propofol (CID: 4943), [6].
[1] S.L. Bianchi, T. Tran, C. Liu, S. Lin, Y. Li, J.M. Keller, R.G. Eckenhoff, and M.F. Eckenhoff, Brain and behavior changes in 12-month-old Tg2576 and nontransgenic mice exposed to anesthetics. Neurobiol Aging 29 (2008) 1002-10.
[2] Z. Xie, Y. Dong, U. Maeda, R.D. Moir, W. Xia, D.J. Culley, G. Crosby, and R.E. Tanzi, The inhalation anesthetic isoflurane induces a vicious cycle of apoptosis and amyloid beta-protein accumulation. J Neurosci 27 (2007) 1247-54.
[3] P. Honegger, and J.M. Matthieu, Selective toxicity of the general anesthetic propofol for GABAergic neurons in rat brain cell cultures. J Neurosci Res 45 (1996) 631-6.
[4] M.F. Eckenhoff, K. Chan, and R.G. Eckenhoff, Multiple specific binding targets for inhaled anesthetics in the mammalian brain. J Pharmacol Exp Ther 300 (2002) 172-9.
[5] C.A. Butts, J. Xi, G. Brannigan, A.A. Saad, S.P. Venkatachalan, R.A. Pearce, M.L. Klein, R.G. Eckenhoff, and I.J. Dmochowski, Identification of a fluorescent general anesthetic, 1-aminoanthracene. Proc Natl Acad Sci U S A 106 (2009) 6501-6.
[6] W.A. Lea, J. Xi, A. Jadhav, L. Lu, C.P. Austin, A. Simeonov, and R.G. Eckenhoff, A high-throughput approach for identification of novel general anesthetics. PLoS One 4 (2009) e7150.
Three uL of reagents (free 1-AMA (50% saturated solution of 1-aminoanthracene
in PBS) in columns 3, 4 as negative control and 1-AMA/apoferritin mixture (10 uM horse-spleen apoferritin in 50% saturated 1-aminoanthracene in PBS) in columns 1, 2, 5-48) was dispensed into 1536-well Greiner black assay plates. Compounds (23 nL) were transferred via Kalypsys pintool equipped with 1,536-pin array (10 nL slotted pins, V&P Scientific, San Diego, CA). Titration of the positive control, propofol, were delivered via pin transfer from separate control plates to the 2nd column of each assay plate. The starting concentration of the control, dissolved in DMSO, was at 160 mM, followed by two-fold dilution points in duplicate, for a total of 16 concentrations. The plates were incubated for 10 min at room temperature, and then read on an EnVision HTS multilabel reader (Perkin-Elmer, Waltham, MA) (end point read, 3 min/plate) using Fura2 BFP excitation filter (380 nm, bandwidth 10 nm) and fluorescein emission filter (535 nm, bandwidth 25 nm) set. A LANCE/DELFIA dichroic mirror with a cutoff wavelength at 400 nm was used to maximize signal accuracy and strength. Vehicle-only plates, with DMSO being pin-transferred to the entire column 5-48 compound area, were inserted uniformly at the beginning and the end of each library in order to monitor for and record any shifts in the background. Activity was computed as the normalized fluorescence response relative to free 1-AMA and 1-AMA/apoferritin complex values. Concentration-effect relationships were derived by using curve fitting algorithms developed in-house (http://ncgc.nih.gov/pub/openhts/). A four parameter Hill equation was fitted to the concentration-response data by minimizing the residual error between the modeled and observed responses.
Potency is read from the fitted curve at half-maximal effect.

Chain of Ferritin light chain (Equus caballus) (P02791 2-175 limits assumed): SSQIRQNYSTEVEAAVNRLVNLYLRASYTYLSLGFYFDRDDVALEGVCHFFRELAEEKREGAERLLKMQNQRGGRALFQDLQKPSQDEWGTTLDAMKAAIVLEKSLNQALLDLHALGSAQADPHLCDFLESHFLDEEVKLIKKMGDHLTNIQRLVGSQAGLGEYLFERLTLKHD

Q: For `O=[N+]([O-])c1cccc2cn[nH]c12`, which Potency is on record?
A: inactive

Q: For `Cc1cc2c(cc1Cl)N(C(=O)Nc1ccnc3ccccc13)CC2`, which Potency is on record?
A: inactive

Q: How did the Potency turn out when `O=c1ccn([C@@H]2O[C@H](COP(=O)(O)OP(=O)(O)O)[C@@H](O)[C@H]2O)c(=O)[nH]1` was run?
A: inactive

Q: For `CCCOC(=O)c1c(-c2ccccc2)nc(CC)c(C(=O)SCC)c1CCC`, which Potency is on record?
A: inactive

Q: `CCCc1c(OCCCOc2ccc(OCC(=O)O)cc2)ccc(C(C)=O)c1O` was tested. Which Potency did it give?
A: inactive

Q: With `Cc1nc(N=Nc2ccc(S(=O)(=O)O)cc2S(=O)(=O)O)c(COP(=O)(O)O)c(C=O)c1O` as the compound, how does the Potency read?
A: inactive

Q: Which Potency does the source give for `O=C1C2C=CC=CC2=NC(=S)N1CCN1CCC(=C(c2ccc(F)cc2)c2ccc(F)cc2)CC1` (stereo not given) here?
A: inactive

Q: Which Potency does the source give for `Cc1ccc2c(c1)C(N1CCN(C)CC1)=Nc1cccnc1N2` here?
A: inactive

Q: With `NC(N)=NC(N)=Nc1cccc(Cl)c1` as the compound, how does the Potency read?
A: inactive

Q: For `CN1CCN(c2nc3cc(C(F)(F)F)ccc3n3cccc23)CC1`, which Potency is on record?
A: inactive

Q: With `NC(=O)c1ccccc1` as the compound, how does the Potency read?
A: inactive

Q: How did the Potency turn out when `OC1(c2ccc(Cl)cc2)CCN(Cc2c[nH]c3ccccc23)CC1` was run?
A: inactive

Q: Which Potency does the source give for `O=C(N[C@@H](Cc1ccccc1)C(=O)CCl)OCc1ccccc1` here?
A: inactive

Q: For `C=CCn1c(=O)c2c(nc(-c3ccc(S(=O)(=O)O)cc3)n2C)n(C)c1=O`, which Potency is on record?
A: inactive

Q: `CCCc1c(-c2ccc(O)cc2)nn(-c2ccc(O)cc2)c1-c1ccc(O)cc1` was tested. Which Potency did it give?
A: inactive

Q: How did the Potency turn out when `CC1CCN=C(N)S1` (stereo not given) was run?
A: inactive

Q: With `CCCCCCC/C=C\CCCCCCCCC(=O)O` as the compound, how does the Potency read?
A: 31.6 µM (active)

Q: `CC[C@H](NC(=O)c1c(C)c(-c2ccccc2)nc2ccccc12)c1ccccc1` was tested. Which Potency did it give?
A: inactive

Q: With `O=C(OCCN1CCOCC1)C1(c2ccccc2)CCCCC1` as the compound, how does the Potency read?
A: inactive

Q: Which Potency does the source give for `N=S(=O)(O)Cc1noc2ccccc12` here?
A: inactive

Q: Which Potency does the source give for `NC(N)=[N+]1CCc2ccccc2C1` here?
A: inactive

Q: With `NC/C=C\C(=O)O` as the compound, how does the Potency read?
A: inactive

Q: For `CC(=O)NNC(=O)N1Cc2ccccc2Oc2ccc(Cl)cc21`, which Potency is on record?
A: inactive

Q: `Nc1ccc(N2C(=O)c3ccccc3C2=O)c(Cl)c1` was tested. Which Potency did it give?
A: inactive

Q: With `N[C@@H](Cc1ccc(F)cc1)C(=O)O` as the compound, how does the Potency read?
A: inactive

Q: With `O=C(O)/C=C/c1cnc[nH]1` as the compound, how does the Potency read?
A: inactive

Q: Which Potency does the source give for `COc1ccc2c(c1)c(CC(=O)O)c(C)n2C(=O)c1ccccc1` here?
A: inactive

Q: `CNCCNS(=O)(=O)c1cccc2cnccc12` was tested. Which Potency did it give?
A: inactive

Q: How did the Potency turn out when `[Li+]` was run?
A: inactive

Q: `NS(=O)(=O)c1cccc2c1c([N+](=O)[O-])cc1nc(O)c(O)nc12` was tested. Which Potency did it give?
A: inactive

Q: Which Potency does the source give for `Cn1ccnc1` here?
A: inactive

Q: `COc1cc([C@@H]2c3cc4c(cc3[C@H](O)C3COC(=O)[C@@H]32)OCO4)cc(OC)c1OC` (stereo not given in full) was tested. Which Potency did it give?
A: inactive

Q: Which Potency does the source give for `COc1ccccc1N1CCN(CCN(C(=O)c2ccc(F)cc2)c2ccccn2)CC1` here?
A: inactive

Q: With `CC(=O)O[C@H]1CC2(C)[C@@H](C[C@@H](O)[C@H]3[C@@]4(C)CC[C@@H](O)[C@@H](C)[C@@H]4CC[C@@]32C)C1=C(CCC=C(C)C)C(=O)O` (stereo not given in full) as the compound, how does the Potency read?
A: inactive

Q: Which Potency does the source give for `Nc1ccc(CCNc2ncnc3c2ncn3C2OC(CO)C(O)C2O)cc1` (stereo not given) here?
A: inactive

Q: Which Potency does the source give for `CC[N+](CC)(CC)CC(=O)Nc1c(C)cccc1C` here?
A: inactive

Q: How did the Potency turn out when `C/C(=C\c1ccc(C(=O)O)cc1)c1ccc2c(c1)C(C)(C)CCC2(C)C` was run?
A: inactive

Q: With `CCCC[C@@]1(C2CCCC2)Cc2cc(OCC(=O)O)c(Cl)c(Cl)c2C1=O` as the compound, how does the Potency read?
A: inactive

Q: `O=c1cc(O)cc(/C=C/c2ccc(O)c(O)c2)o1` was tested. Which Potency did it give?
A: inactive

Q: Which Potency does the source give for `CCn1c(=O)[nH]c2cc(Cl)c(Cl)cc21` here?
A: inactive
